# Laboratory results: PubChem BioAssay (NCATS)
# Inconclusive results are not listed. A call without a number means that no potency is given here. The source made the active and inactive calls. Unless noted, the call rests on the fitted dose curve; in most records, active means well fitted curve in the direction sought with a large enough effect; inconclusive means small, poorly fitted or top-dose-only effect, or another doubt; inactive means no such curve, though single readings can be large; an effect the other way counts as inactive or inconclusive.
# Experiments:
# [1] = target: Ubiquitin carboxyl-terminal hydrolase 1 (Homo sapiens) (UniProt O94782); assay: Inhibitors of USP1/UAF1: Pilot qHTS (AID 504865);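 further: rhodamine fluorescence freed from ubiquitin-rhodamine substrate followed over time; top concentration of the series differs between compounds; nearly all actives have a fitted effect of over 35% in size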
# Method in brief: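 1nM USP1/UAF1 + cpd, 15 min RT; start w/ Ub-Rho 150nM final; kinetic FL 480/540 nm, 6 reads q60 s. Buffer 50mM HEPES pH 7.8, 0.5mM EDTA, 1mM TCEP, 0.01% Tween-20, 0.1 mg/ml BSA.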
# [2] = target: Luciferin 4-monooxygenase (Photinus pyralis) (UniProt P08659); assay: Biochemical firefly luciferase enzyme assay for NPC (AID 624030);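 further: purified P. pyralis luciferase at 10 nM with luciferin and ATP substrate; nearly all actives have a fitted effect of over 70% in size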
# Method in brief: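 Direct inhibition of firefly luciferase enzyme (10 nM final, 50 mM Tris Acetate) assessed by luminescence within 5 minutes. Percent activity scaled between DMSO and PTC124 positive control, with concentration-effect curves classified by fit quality and response.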
# [3] = S16 Schwann cell viability assay (CellTiter-Glo assay) (AID 624031);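 further: cellular ATP luminescence as a viability measure; nearly all actives have a fitted effect of over 70% in size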
# Method in brief: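 CellTiter-Glo ATP luminescence counter-screen in untransfected S16 rat Schwann cells, 24h compound exposure at 37 degree Celsius after overnight seeding (500-750 cells/well); response scaled between cell-free wells and DMSO (0% activity), curves classed by r2 and magnitude.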
# [4] = S16 Schwann cell PMP22 intronic element firefly luciferase assay (AID 624032); further: nearly all actives have a fitted effect of over 30% in size
# Method in brief: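 Luciferase reporter of PMP22 intronic-element expression in stably transfected S16 rat Schwann cells, read by ONE-Glo luminescence after 24 h compound exposure at 37 C. Activity scaled between DMSO (0%) and positive-control PTC124; concentration-effect curves quality-classified.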
# [5] = S16 Schwann cell PMP22 intronic element beta-lactamase assay (AID 624044; calls by dose curve; further: nearly all actives have a fitted effect of over 15% in size)
# Method in brief: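 Rat S16 Schwann cells with beta-Lac driven by a PMP22 intronic element, compound-treated 24 h at 37 °C. LiveBLAzer FRET B/G read: 460 nm normalized to potassium clavulanate vs DMSO; 535 nm FRET as viability; concentration-effect curves classified.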
# 3D7 = assay: qHTS profiling for inhibitors of Plasmodium falciparum proliferation (AID 504749); further: nearly all actives have a fitted effect of over 60% in size; further: potency means the concentration at half of the fitted maximal effect; settings: P. falciparum in erythrocytes, SYBR Green DNA, 72 h; series mostly up to 28.7 µM
# Method in brief: (§1)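 Three-day growth assay of blood-stage parasites in erythrocytes (0.3% parasitemia, 2.5% hematocrit) at 37 C, 5% CO2, quantified by SYBR Green DNA staining after overnight detergent lysis.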
# 7G8 = assay: as above; settings: P. falciparum in erythrocytes, SYBR Green DNA, 72 h; series mostly up to 28.7 µM
# Method in brief: as §1
# AA1029 = assay: as above; settings: P. falciparum in erythrocytes, SYBR Green DNA, 72 h; series mostly up to 28.7 µM
# Method in brief: as §1
# CP260 = assay: as above; settings: P. falciparum in erythrocytes, SYBR Green DNA, 72 h; series mostly up to 28.7 µM
# Method in brief: as §1
# CP286 = assay: as above; settings: P. falciparum in erythrocytes, SYBR Green DNA, 72 h; series mostly up to 28.7 µM
# Method in brief: as §1
# CP335 = assay: as above; settings: P. falciparum in erythrocytes, SYBR Green DNA, 72 h; series mostly up to 28.7 µM
# Method in brief: as §1
# DIV14 = assay: as above; settings: P. falciparum in erythrocytes, SYBR Green DNA, 72 h; series mostly up to 28.7 µM
# Method in brief: as §1
# Dd2 = assay: as above; settings: P. falciparum in erythrocytes, SYBR Green DNA, 72 h; series mostly up to 28.7 µM
# Method in brief: as §1
# GB4 = assay: as above; settings: P. falciparum in erythrocytes, SYBR Green DNA, 72 h; series mostly up to 28.7 µM
# Method in brief: as §1
# ICS = assay: as above; settings: P. falciparum in erythrocytes, SYBR Green DNA, 72 h; series mostly up to 28.7 µM
# Method in brief: as §1
# N140 = assay: as above; settings: P. falciparum in erythrocytes, SYBR Green DNA, 72 h; series mostly up to 28.7 µM
# Method in brief: as §1
# P94_40 = assay: as above; settings: P. falciparum in erythrocytes, SYBR Green DNA, 72 h; series mostly up to 28.7 µM
# Method in brief: as §1
# TAB165 = assay: as above; settings: P. falciparum in erythrocytes, SYBR Green DNA, 72 h; series mostly up to 28.7 µM
# Method in brief: as §1
# CP203 = assay: as above; settings: P. falciparum in erythrocytes, SYBR Green DNA, 72 h; series mostly up to 28.7 µM
# Method in brief: as §1
# DFO2036 = assay: as above; settings: P. falciparum in erythrocytes, SYBR Green DNA, 72 h; series mostly up to 28.7 µM
# Method in brief: as §1
# Sequence of Luciferin 4-monooxygenase (Photinus pyralis) (P08659 whole entry, looked up): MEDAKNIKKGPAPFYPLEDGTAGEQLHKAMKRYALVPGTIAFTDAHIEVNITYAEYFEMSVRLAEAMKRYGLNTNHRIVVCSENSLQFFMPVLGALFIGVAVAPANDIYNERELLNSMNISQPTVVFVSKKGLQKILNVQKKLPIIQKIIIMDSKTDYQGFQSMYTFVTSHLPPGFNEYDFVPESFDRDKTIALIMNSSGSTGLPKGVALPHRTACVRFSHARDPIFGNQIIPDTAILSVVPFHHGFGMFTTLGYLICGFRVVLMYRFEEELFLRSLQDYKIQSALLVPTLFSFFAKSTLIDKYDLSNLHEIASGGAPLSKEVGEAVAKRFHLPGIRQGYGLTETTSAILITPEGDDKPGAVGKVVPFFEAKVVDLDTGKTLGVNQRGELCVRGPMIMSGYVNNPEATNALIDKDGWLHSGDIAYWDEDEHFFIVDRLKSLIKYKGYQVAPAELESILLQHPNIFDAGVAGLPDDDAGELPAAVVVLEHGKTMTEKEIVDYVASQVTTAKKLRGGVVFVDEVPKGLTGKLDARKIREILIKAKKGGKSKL
# Sequence of Ubiquitin carboxyl-terminal hydrolase 1 (Homo sapiens) (O94782 whole entry, looked up): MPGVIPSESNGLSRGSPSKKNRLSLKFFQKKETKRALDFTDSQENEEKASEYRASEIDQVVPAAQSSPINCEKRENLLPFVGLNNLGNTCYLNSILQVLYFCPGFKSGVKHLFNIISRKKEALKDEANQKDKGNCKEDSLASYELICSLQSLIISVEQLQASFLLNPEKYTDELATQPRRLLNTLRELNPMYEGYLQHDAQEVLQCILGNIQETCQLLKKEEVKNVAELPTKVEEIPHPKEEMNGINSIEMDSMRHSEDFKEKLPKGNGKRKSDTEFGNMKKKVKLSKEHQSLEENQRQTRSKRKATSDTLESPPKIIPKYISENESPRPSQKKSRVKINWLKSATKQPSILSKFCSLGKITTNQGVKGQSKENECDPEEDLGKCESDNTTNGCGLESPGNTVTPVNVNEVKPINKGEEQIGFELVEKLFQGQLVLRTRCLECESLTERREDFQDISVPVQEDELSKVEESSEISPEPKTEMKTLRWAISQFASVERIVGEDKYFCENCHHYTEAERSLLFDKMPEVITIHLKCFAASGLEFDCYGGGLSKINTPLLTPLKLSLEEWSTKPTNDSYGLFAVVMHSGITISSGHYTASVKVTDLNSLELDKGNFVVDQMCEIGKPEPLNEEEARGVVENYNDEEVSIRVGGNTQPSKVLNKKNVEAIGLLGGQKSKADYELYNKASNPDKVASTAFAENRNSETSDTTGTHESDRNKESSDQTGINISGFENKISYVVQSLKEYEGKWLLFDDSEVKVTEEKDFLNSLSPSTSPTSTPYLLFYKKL
SMILES,Potency [1],outcome [2],Potency [3],Potency [4],outcome [5],Potency (3D7),Potency (7G8),Potency (AA1029),Potency (CP260),Potency (CP286),Potency (CP335),Potency (DIV14),Potency (Dd2),Potency (GB4),Potency (ICS),Potency (N140),Potency (P94_40),Potency (TAB165),Potency (CP203),Potency (DFO2036)
CC(C)(C)c1ccc(CN2CCN([C@H](c3ccccc3)c3ccc(Cl)cc3)CC2)cc1,inactive,inactive,inactive,inactive,inactive,6.31 µM (active),3.55 µM (active),8.91 µM (active),7.08 µM (active),4.47 µM (active),3.38 µM (active),15.1 µM (active),8.91 µM (active),15.1 µM (active),2.51 µM (active),7.08 µM (active),7.94 µM (active),7.94 µM (active),,
O=C(O)[C@@H](O)[C@@H](O)[C@H](O)C(=O)CO,inactive,inactive,inactive,inactive,inactive,inactive,inactive,inactive,inactive,inactive,inactive,inactive,inactive,inactive,inactive,inactive,inactive,inactive,inactive,inactive
CC1(C)S[C@@H]2[C@H](NC(=O)Cc3ccccc3)C(=O)N2[C@@H]1C(=O)O,inactive,inactive,inactive,inactive,inactive,inactive,inactive,inactive,inactive,inactive,inactive,inactive,inactive,inactive,inactive,inactive,inactive,inactive,inactive,inactive
C[C@H](CCC(=O)O)[C@H]1CC[C@@H]2[C@H]3[C@@H](C[C@@H](O)[C@]21C)[C@]1(C)CC[C@H](O)C[C@@H]1C[C@@H]3O,inactive,inactive,inactive,inactive,inactive,inactive,inactive,inactive,inactive,inactive,inactive,inactive,inactive,,inactive,inactive,,inactive,inactive,inactive
